# Mac1 fbg enh – increases human CD11b/CD18 adhesion to fibrinogen. P05107+P11215. K562 CD11b/CD18 adhesion to fibrinogen, ATPlite luminescence. activation, % at 10 µM. 93,000 tested, 0.07% active;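 active means 10 µM primary screen giving 50% or more activity, confirmed by 40% or more on retest at that dose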
# Mac1 fbg inh – CD11b/CD18-fibrinogen binding inhibition | K562 CD11b/CD18 adhesion to fibrinogen, ATPlite luminescence; Mn2+ added to activate the integrin | P05107+P11215 | 93,000 tested, 0.54% active | inhibition, % at 10 µM | AID 1497;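 active means primary inhibition of 50% or more at 10 µM, then 40% or more on retest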
# ERa coact inh – blocks coactivator binding to human estrogen receptor alpha | P03372 | TR-FRET ER-alpha LBD / SRC-1 peptide, estradiol-bound | inhibition, % at 25.6 µM | 86,000 tested, 1.7% active | AID 629; in the data active means inhibition above about 50%;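 further: 0% = receptor plus peptide control and 100% = peptide only without receptor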
# Target sequence (P03372 whole entry, looked up, the tested form may be a part): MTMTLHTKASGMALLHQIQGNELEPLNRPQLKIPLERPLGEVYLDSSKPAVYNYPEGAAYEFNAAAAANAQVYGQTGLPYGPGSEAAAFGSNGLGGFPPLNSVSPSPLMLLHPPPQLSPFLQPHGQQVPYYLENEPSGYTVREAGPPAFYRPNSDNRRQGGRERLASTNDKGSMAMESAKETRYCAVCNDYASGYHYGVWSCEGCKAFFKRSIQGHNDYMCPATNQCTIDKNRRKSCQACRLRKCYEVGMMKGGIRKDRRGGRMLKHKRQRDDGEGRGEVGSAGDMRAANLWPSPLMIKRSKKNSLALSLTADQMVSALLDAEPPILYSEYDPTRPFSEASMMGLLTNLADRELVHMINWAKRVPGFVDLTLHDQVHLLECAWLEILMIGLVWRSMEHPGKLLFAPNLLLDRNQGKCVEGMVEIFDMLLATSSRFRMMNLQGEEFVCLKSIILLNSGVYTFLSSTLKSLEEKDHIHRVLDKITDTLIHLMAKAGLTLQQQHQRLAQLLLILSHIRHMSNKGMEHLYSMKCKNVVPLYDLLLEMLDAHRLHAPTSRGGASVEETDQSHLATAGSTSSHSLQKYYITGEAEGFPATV
# ERb coact inh – blocks coactivator binding to human estrogen receptor beta; Q92731; TR-FRET ER-beta LBD / SRC1-Cy5 peptide binding; receptor agonist-loaded with 1 µM estradiol; inhibition, % at 25.6 µM; 86,000 tested, 1.3% active;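 active means compounds whose percent inhibition of the receptor-coactivator binding signal exceeds about 50% in the single-dose screen, limit read from the data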;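 further: 0% = receptor plus peptide wells without compound and 100% = peptide-only wells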
# ERa coact pot – enhances coactivator binding to human estrogen receptor alpha; TR-FRET ERalpha-LBD/SRC-Cy5 coactivator binding, 2 h; 100 = basal binding, no effect; coactivator binding (% of control), % at 25.6 µM; 86,000 tested, 1.3% active; P03372; AID 639; in the data active means activity above about 200%;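 further: binding measured in presence of low estradiol as agonist stimulus; 0% = peptide alone without receptor and 100% = receptor with peptide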
# Active calls of the source: *; . = no result given; [ ] = dose if it differs, or a comment. Rows were chosen to be rich in hits. Some 3.1% of all compounds tested hit in one or more screens of this group.
SMILES,Mac1 fbg enh,Mac1 fbg inh,ERa coact inh,ERb coact inh,ERa coact pot
O=C(O)C(O)c1ccco1 (centres undefined),.,.,54*,58*[fluorescence artefact?],132
O=C(CN1C(=O)c2ccccc2C1=O)N1CCN(c2nnc(-c3ccccc3)c3ccccc23)CC1,.,.,2,4,220*
CCCOc1ccc(NC(=O)C(=O)NCCCn2ccnc2)cc1,-2,0,.,.,.
Cn1c(=O)cc(SCC(=O)NCc2cccnc2)c2ccccc21,.,.,-3,-16,113
CCOC(=O)N1CCN(c2cc(NCCC(=O)O)c3c4c(onc24)-c2ccccc2C3=O)CC1,-5,8,10,65*[fluorescence artefact?],51
Cc1cc(NC(=O)CSc2nc3c(c(-c4cccnc4)c2C#N)CCC3)no1,81,-8,22,19,258*[fluorescence artefact?]
O=C(Cn1cnc2sc(-c3ccccc3)cc2c1=O)NCc1ccco1,66,-10,66*[fluorescence artefact?],46,147
Cc1ccc(OCC(=O)N2N=C(C(F)(F)F)CC2(O)C(C)(C)C)cc1C (centres undefined),-7,80*,-3,0,89
Cc1ccccc1NS(=O)(=O)c1ccc(NC(=O)c2ccco2)cc1,1,-15,-3,2,99
O=C1c2oc3ccccc3c(=O)c2C(c2cccc(Br)c2)N1Cc1ccco1 (centres undefined),60*,-3,-2,7,109
Clc1ccc(Br)cc1-c1nc(-c2ccncc2)no1,68,-12,34,27,246*[fluorescence artefact?]
CCCCNC(=O)Nc1nnc(-c2ccc(Cl)cc2)o1,0,20,-3,-4,93
O=C1c2oc3ccc(Br)cc3c(=O)c2C(c2cccnc2)N1Cc1ccco1 (centres undefined),-2,19,5,7,96
Cc1ccc(S(=O)(=O)N(Cc2cc3cccc(C)c3[nH]c2=O)c2ccccc2)cc1,-1,10,.,.,.
FC(F)(F)c1cnc(NNC(=S)Nc2ccccc2Cl)c(Cl)c1,-10,100*,.,.,.
O=C1CC(c2ccc(S(=O)(=O)NCCOc3ccccc3)cc2)CN1 (centres undefined),4,24,3,57*,124
CN1CCN(c2ccc(NC(=O)c3cccc(OCc4ccccc4)c3)cc2)CC1,6,-8,37,62*[fluorescence artefact?],42
CC(=O)c1cccc(NC(=O)COc2cc3oc(=O)c(CC(C)O)c(C)c3cc2Cl)c1 (centres undefined),-2,27,.,.,.
COC(=O)CSc1nc(NC#N)nc(NC(C)C)n1,.,.,-7,-11,102
COc1ccc(CCNC(=O)COC(=O)c2ccco2)cc1OC,-3,-3,-7,78*[fluorescence artefact?],113
COc1ccc(Nc2nnc(SCc3cc(=O)n4ccsc4n3)s2)cc1,.,.,76*[fluorescence artefact?],52*,52
O=C(O)C1C2C=CC3(CN(Cc4ccco4)C(=O)C13)O2 (centres undefined),2,-6,98*[fluorescence artefact?],-1,111
Cc1cc(SCC(=O)N2CCC(c3noc4ccc(F)cc34)CC2)nc2ccccc12,19,-2,41,49,124
Cc1cc2ccccc2n1CCNC(=O)Cc1cccc2ccccc12,-1,22,0,5,212*
Cc1cc(NC(=O)CSc2nc(C(C)C)nc3sc4c(c23)CCCC4)no1,1,-4,0,18,206*[fluorescence artefact?]
SMILES,Mac1 fbg enh,Mac1 fbg inh,ERa coact inh,ERb coact inh,ERa coact pot
CCOC(=O)C1CCC(CN(Cc2ccccc2)S(=O)(=O)c2ccc([N+](=O)[O-])cc2)CC1 (centres undefined),0,-10,.,.,.
CC1=NN(C(=O)c2c(Br)c(C)nn2C)C(O)(C(F)(F)F)C1 (centres undefined),1,7,.,.,.
COC(=O)C(C)Sc1nc2c(c(-c3ccc(OC)cc3)c1C#N)-c1ccccc1C2=O (centres undefined),.,.,-13,-6,110
Cc1cnc(C(=O)Nc2cccc(S(=O)(=O)N(C)C)c2)cn1,1,-8,.,.,.
C/C(CC(=O)NCC(C)C)=N\NC(=O)COc1cc(C)c(Br)cc1Br,0,9,.,.,.
COc1cc2c(cc1OC)CN(CC(=O)NC(=O)NCc1ccco1)CC2,-1,-8,-5,6,111
Cc1cccc(OCCOc2ccc(/C=N/NC(=O)Cc3nnc(N)s3)cc2)c1,118,-11,.,.,.
CCCCCCCCCCCCCCCC[n+]1cccc2ccccc21,-7,106*,.,.,.
O=C(Nc1cc(N2CCOCC2)ncn1)Nc1cccc2ccccc12,-3,-11,-25,-17,116
NC(=O)CCC(NS(=O)(=O)c1ccc(Cl)cc1)C(=O)NCc1ccccc1 (centres undefined),-1,-8,.,.,.
Nc1c(C(=O)c2cccs2)oc2ccccc12,1,7,-15,-4,259*[fluorescence artefact?]
COc1ccc2c(c1)-c1ccccc1S(=O)(=O)N2C(C)=O,.,.,87*[fluorescence artefact?],63*[fluorescence artefact?],25
COc1cc(NC(=O)C2CCCN(c3ncccn3)C2)cc(OC)c1 (centres undefined),.,.,2,13,83
COc1ccc(N(C(=O)c2ccc(Cl)cc2)C2=CC3CCC(C2)N3C)cc1 (centres undefined),0,-12,2,-1,100
C=CCn1c(=O)c2ccccc2n2c(SCc3nnc(-c4ccccc4Br)o3)nnc12,-6,3,52*[fluorescence artefact?],35,71
N#Cc1nc(COc2ccccc2Cl)oc1NCc1cccnc1,-2,19,-3,8,80
CCc1ccccc1NC(=O)c1cnc2scc(C)n2c1=O,.,.,10,11,216*[fluorescence artefact?]
Cc1noc(C)c1S(=O)(=O)N(CC(=O)O)c1ccc2c(c1)OCO2,-3,-1,41,54*,60
Cc1cccc2sc(NC(=O)C3CCCO3)nc12 (centres undefined),.,.,-9,-7,113
CC1CCCCN1C(=S)NCCc1ccccc1 (centres undefined),-2,-4,.,.,.
COc1ccc(N/C(C)=C2/C(=O)C(=O)N(CCO)C2c2ccc([N+](=O)[O-])cc2)cc1 (centres undefined),-3,10,-2,-2,93
Cc1ccc(-n2nnnc2-c2cnc3cc4c(cc3c2C)OCO4)cc1,-4,-1,.,.,.
Cc1c(C)n(C(=O)CN2CCC(C)CC2)c2ccccc12,-2,4,-3,-8,102
CC(=O)c1c(C)[nH]c(C(=O)COc2ccc(C#N)cc2)c1C,.,.,63*,12,42
CN(C)S(=O)(=O)c1ccc(-c2csnn2)s1,-1,4,17,16,91
SMILES,Mac1 fbg enh,Mac1 fbg inh,ERa coact inh,ERb coact inh,ERa coact pot
CCOC(=O)C1=C(C)OC(N)=C(C#N)C1c1cc2cc(C)ccc2nc1N1CCCCC1 (centres undefined),.,.,14,32,318*[fluorescence artefact?]
Cn1nnnc1SCC(=O)NC1CCCCC1,-1,-1,-4,4,105
CCOC(=O)c1c(C)oc2c1c(C(c1ccncc1)N1CCOCC1)c(O)c1ccccc12 (centres undefined),4,11,68*[fluorescence artefact?],71*[fluorescence artefact?],93
CCN(CC)CCc1c(C)[nH]c(C(=O)OCc2ccccc2)c1C,45,-12,96*[fluorescence artefact?],93*[fluorescence artefact?],6
Cc1nc(C)c(C(=O)Nc2nc3c(C)cccc3s2)o1,74,-9,92*[fluorescence artefact?],91*[fluorescence artefact?],26
CN(C)CC(C)(C)CNS(=O)(=O)c1cccc(Cl)c1Cl,-1,-23,2,1,110

# From PubChem BioAssay
